Consider 40 molecules from PubChem BioAssay (Tox21).

“And” between values parts separate entries of the source, which are not always exact repeats. Equal entries are not always repeated. Records with an inconclusive call do not appear. The source made the active and inactive calls. The call rests on the fitted dose curve; in most records, active means well fitted activation curve with a large enough effect in the repeat runs; inconclusive means weak or mixed curves, or effect the other way; inactive means no such curve, though single readings can be large or run the other way.
On the % scale 0 is the no-effect control and ±100 the full control effect; potency means the concentration at half of the fitted maximal effect.

The nature of this assay: qHTS assay to identify small molecule agonists of the retinoic acid receptor (RAR) signaling pathway (AID 1159553). The settings on record: C3RL4 RARE luciferase reporter, agonist, 6 h; series mostly up to 73.3 µM; activation: at the top concentration. From the text: National Center for Advancing Translational Sciences [NCATS] NIH Chemical Genomics Center [NCGC] U.S. Environmental Protection Agency [EPA] National Institutes of Environmental Health Sciences [NIEHS] National Toxicology Program [NTP] Assay overview: All-trans Retinoic acid (atRA) is the potent natural metabolite of retinol and plays an important role in normal embryonic development and maintenance of cellular phenotype in adult animals. atRA is the activating ligand for the retinoic acid receptors (RARs) which form heterodimers with retinoid X receptors (RXRs) on the retinoic acid response element (RARE). Through activation of the RAR/RXRs nuclear receptors, atRA regulates the transcription of a large number of protein-coding genes and regulatory RNAs. Intracellular levels of atRA are controlled by the retinol signaling pathway (RSP) that regulates the biosynthesis and catabolism of atRA to maintain physiological levels. Chemicals that interfere with the RSP can cause abnormal intracellular levels of atRA and therefore are potential developmental toxicants. To assess compounds for the potential adverse effect on embryonic development through interfering with retinol signaling, a cell-based RARE luciferase reporter gene assay was used. C3RL4 cell line (OARSA/CFSAN/FDA, Laurel, MD) was used to screen Tox21 10K compound library for identifying activators of the RSP.
Assay Protocol Summary: C3RL4 cells were seeded at 1,000/well in 5 uL of assay medium into white solid 1,536-well tissue culture plates (Greiner Bio-One North America Inc. Monroe, NC) using a Multidrop Combi (Thermo Scientific, Waltham, MA) dispenser. After incubation at 37 C and 5% CO2 for an overnight, 23 nL of compounds dissolved in DMSO, positive control or DMSO only were transferred by a Pintool station (Kalypsys, San Diego, CA). After 6 hr incubation at 37 C and 5% CO2, 5 uL of Amplite Luciferase reagent (AAT Bioquest Inc. Sunnyvale, CA) was added to each assay plate using a Flying Reagent Dispenser (FRD) (Aurora Discovery, San Diego, CA). Luminescence was quantified on a ViewLux plate reader (PerkinElmer, Waltham, MA) after 30 min incubation at room temperature.
(In general: In qHTS, concentration-response curves come from the screen itself.)
Regarding `CC(C)CCON=O`, the “activation” value is -1.07% (inactive).
The same measure, in the same setting: the same measure for `CCC1CCC(=O)O1` (stereo not given): 0.0548% [at 94.8 µM] (inactive); for `Cc1nnc(-c2ccccc2)c(=O)n1N`: 5.63% (inactive).
On the same count and under the same terms, next, `C[N+]1(CCC(C(N)=O)(c2ccccc2)c2ccccc2)CCCCC1`: 1.24% (inactive); `Cc1nc2ccccc2c(=O)n1-c1ccccc1Cl`: 1.48% (inactive); `C=CC(=O)OCC`: -0.253% [at 94.8 µM] (inactive).
As for `C#CC(O)(C=CCl)CC` (stereo not given), the “activation” value was -0.0022% (inactive).
For the molecule `NP(N)(=O)NC(=O)c1ccc(F)cc1`, the “activation” value was -1.38% (inactive).
Still for that read-out and setting: next, `CCSCc1ccccc1OC(=O)NC`: -2.79% (inactive); `COC1=CC(=O)O[C@@H](/C=C/c2ccc3c(c2)OCO3)C1`: -13.7% (inactive); `Cc1ncc(C[n+]2csc(CCO)c2C)c(N)n1`: 0.539% (inactive).
Consider `O=C(O)COc1cc(Cl)c(Cl)cc1Cl`, for which the Potency entry was “inactive”.
On to `FC(Cl)(Cl)C(F)(Cl)Cl`, for which the “activation” value was 0.762% [at 94.8 µM] (inactive).
With `CC(C)c1ccc(OP(=O)(Oc2ccc(C(C)C)cc2)Oc2ccc(C(C)C)cc2)cc1`, the Potency result was “inactive”.
Take `C=CC(=O)NC(C)(C)CC(C)=O`: the “activation” value was -0.576% (inactive).
On the same count and under the same terms, next, `C[C@H]1O[C@H](OC2[C@@H](O)[C@@H](O)C(O)[C@H](O)[C@H]2O)[C@@H](N)C[C@@H]1N=C(N)C(=O)O` (stereo not given in full): 1.22% (inactive); `C=CC(C)(CCC=C(C)C)OC(=O)c1ccccc1N` (stereo not given): 1.17% [at 94.8 µM] (inactive).
Same read-out and setting: next, `CCCCC1C(=O)NC(=O)N(C2CCCCC2)C1=O` (stereo not given): 0.686% (inactive); `O=C(O)c1cc(Cl)ccc1Cl`: 6.87% (inactive).
Turning to `c1ccc2c(c1)-c1cccc3cccc-2c13`, the Potency entry was “inactive”.
For the molecule `O=C(O)CCCOc1ccc(Cl)cc1Cl`, the “activation” value is 4.73% (inactive).
Regarding `C1CCNCC1`, the “activation” value was -0.215% [at 94.8 µM] (inactive).
The same measure, in the same setting: next, `CC(C)(C)NCC(O)c1cc(Cl)c(N)c(C(F)(F)F)c1` (stereo not given): 2.43% (inactive).
Still for that read-out and setting: next, `NC(=S)c1c(Cl)cccc1Cl`: 0.106% (inactive).
In the case of `CCc1cnc(C2=NC(C)(C(C)C)C(=O)N2)c(C(=O)O)c1` (stereo not given), the Potency result was “inactive”.
For `CN[C@@H](C)[C@H](O)c1ccccc1`, the “activation” value is 0.679% (inactive).
The same measure, in the same setting: next, `CCC[N+](CCC)(CCC)CCC`: 0.515% (inactive); `CCN(C(C)=O)c1cccc(-c2ccnc3c(C#N)cnn23)c1`: 1.33% (inactive).
Same read-out and setting: the same measure for `COC(=O)Cc1ccccc1`: 0.66% (inactive); for `CC(Oc1cc(Cl)c(Cl)cc1Cl)C(=O)O` (stereo not given): -4.9% (inactive).
Same read-out and setting: next, `C=CCN1C[C@H](C)N([C@H](c2ccc(C(=O)N(CC)CC)cc2)c2cccc(OC)c2)C[C@H]1C`: -3% (inactive).
`c1ccc2sc(SNC3CCCCC3)nc2c1`: the Potency is 30.3 µM (active) and 68.6 µM (active).
Turning to `CN1CC[C@]23c4c5ccc(O)c4O[C@H]2[C@@H](O)C=C[C@H]3[C@H]1C5`, the “activation” value was -3.41% (inactive).
Same read-out and setting: next, `CC1(C)CC(=O)CC(C)(C)N1[O]`: 0.208% (inactive).
The same measure, in the same setting: next, `O=C1NC(=O)C(=O)C(=O)N1`: 18.5% [at 94.8 µM] (inactive).
The same measure, in the same setting: the same measure for `Cc1nc(N(C)C)nc(OC(=O)N(C)C)c1C`: 0.157% (inactive); for `CCOc1cccc(C2(N3CCN(c4ccccc4)CC3)CCC(C)CC2)c1` (stereo not given): 3.79% (inactive).
For `O=S(=O)(c1ccccc1)c1ccccc1`, the “activation” value is -7.53% (inactive).
For the molecule `N#CC(C#N)=Cc1ccc(O)c(O)c1`, the Potency was 26.6 µM (active).
For `OCCCl`, the “activation” value was 0.752% (inactive).
